Measured values from PubChem BioAssay AID2129 (The Scripps Research Institute Molecular Screening Center, 2009).
The whole screen tested about 320,000 compounds, of which about 2,200 (0.69%) were called active.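 Rule for the calls: active = inhibition above the mean of all tested compounds plus 3 SD, cutoff set per campaign (cut at about 30% in these data); inactive = the rest.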 The list comes from a sample in which actives are over-represented; it also holds similar structures and randomly drawn compounds.

Molecular target: Bcl-2-like protein 1 (Homo sapiens) (UniProt Q07817)
Assay: Bcl-xL/Bim BH3 interaction blockers – biochemical, fluorescence polarization, HTS, primary screen (AID 2129);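 note: 0% = DMSO wells and 100% = unlabeled Bim-BH3 peptide competitor; inhibitors lower millipolarization by displacing the labeled peptide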
Conditions: GST-Bcl-xL / FITC-Bim BH3 peptide fluorescence polarization; at 10.9 µM; active compounds read high

Bcl-2-like protein 1 (Homo sapiens), sequence (Q07817 whole entry, looked up): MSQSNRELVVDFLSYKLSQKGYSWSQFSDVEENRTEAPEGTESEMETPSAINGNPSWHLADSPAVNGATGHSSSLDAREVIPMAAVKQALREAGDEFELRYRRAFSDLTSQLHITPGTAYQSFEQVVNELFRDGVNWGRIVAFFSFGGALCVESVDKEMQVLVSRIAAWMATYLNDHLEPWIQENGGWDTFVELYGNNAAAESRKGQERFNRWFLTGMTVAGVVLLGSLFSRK

Compound | inhibition
Cc1ccc(-n2c(C)cc(/C=C(\C#N)C(=O)NCC3CCCO3)c2C)cc1 (stereo not drawn) | -0.52% (inactive)
COC(=O)C1CCN(C(=O)c2cc(=O)[nH]c3ccccc23)CC1 | 1.35% (inactive)
CCOC(=O)c1ccc(NC(=O)c2c(NCc3ccccc3)[nH]c(=O)[nH]c2=O)cc1 | 2.87% (inactive)
O=C(CNC(=O)c1ccccc1F)c1ccc(Br)cc1 | -3.61% (inactive)
N#CC1=C(N)C(C#N)(C#N)[C@H](c2ccsc2)[C@H]2COCC=C12 | 37.8% (active)
Cc1cc2c(C)nc(N/N=C/c3ccccc3)nc2o1 | 2.89% (inactive)
CCOC(=O)c1c(C)oc2cc(Sc3ccccc3)c(O)c(O)c12 | 39% (active)
CC(C)CN(C(=O)CSc1ncnc2sccc12)C1CCS(=O)(=O)C1 (stereo not drawn) | 0.66% (inactive)
CCC1CCCCN1C(=O)CSc1nc2c(c(=O)n1C)SC(C)C2 (stereo not drawn) | 2.98% (inactive)
O=[N+]([O-])c1ccc(N2CCNCC2)cc1NCc1cccnc1 | -23.7% (inactive)
CCN(c1ccccc1)S(=O)(=O)c1ccc(OCC(=O)N2CCCC2)cc1 | 3.8% (inactive)
Cc1ccc(O)c(-c2cc(C(=O)Nc3c(C)n(C)n(-c4ccccc4)c3=O)[nH]n2)c1 | 2.52% (inactive)
COc1ccccc1Cn1c(CO)nc2ccccc21 | 0.35% (inactive)
Oc1ccc2ccccc2c1N=Nc1nccs1 | 54.3% (active)
CC1(C)CCc2nc(SCc3ccccc3)c(C#N)cc2C1 | 4.14% (inactive)
CCCCCCCNc1nc(Cl)nc(NCCO)n1 | 5.24% (inactive)
Cc1c(C(=O)NC(C)C2CC3CCC2C3)cccc1[N+](=O)[O-] (stereo not drawn) | 0.81% (inactive)
Cc1ccc(NC2CCCN(C(=O)CCC3(C)CC3)C2)cc1C (stereo not drawn) | 4.16% (inactive)
O=C(C1=C(O)C(=O)N(Cc2ccccc2)C1c1cccnc1)c1ccco1 (stereo not drawn) | 3.45% (inactive)
COc1ccc(NC(=O)c2sccc2SCC#N)cc1 | 8.42% (inactive)
COc1ccc(NS(=O)(=O)c2ccc(F)cc2F)cn1 | 3.96% (inactive)
Fc1ccc(CNc2nc3ccccc3n3nnnc23)cc1 | 49% (active)
O=C(N/N=C\c1cc(Br)c(Br)o1)C1COc2ccccc2O1 (stereo not drawn) | 8.03% (inactive)
CCc1ccccc1NC(=O)NCCN1CCCCC1 | 5.44% (inactive)

Compound | inhibition
C=C1c2c(Cl)ccc(O)c2C(O)=C2C(=O)[C@]3(O)C(O)=C(C(N)=O)C(=O)[C@@H](N(C)C)[C@@H]3[C@@H](O)C12 (stereo partly drawn) | 31.6% (active)
Cn1sc(=O)c2cc(S(=O)(=O)NC3CC3)ccc21 | 2.2% (inactive)
Cc1cc(C(=O)NC2CCN(Cc3ccccc3)CC2)n[nH]1 | 1.91% (inactive)
O=[N+]([O-])c1c(NCCO)cc(Sc2nc3ccccc3s2)c2nonc12 | 38.8% (active)
CCN(CC(=O)Nc1cccc(S(=O)(=O)N2CCCCC2)c1)Cc1ccccc1 | 1.24% (inactive)
CCCCC1S/C(=N/N=C/c2cccs2)NC1=O (stereo not drawn) | 8.02% (inactive)
CCOc1ccc(C(=O)NC(C(=O)NCc2ccccn2)C(C)C)cc1 (stereo not drawn) | -3.49% (inactive)
[O-][n+]1c2c(nn1-c1ccc(Cl)c(Cl)c1)-c1nonc1CC2 | -0.16% (inactive)
CCOc1ccc(N2C(=O)Nc3ccccc3C2(O)C(=O)NCc2ccco2)cc1 (stereo not drawn) | 2.5% (inactive)
COc1ccc(CCNC(=O)COC(=O)c2cc(=O)c3ccccc3o2)cc1 | -7.08% (inactive)
COc1ccc(OCC(O)CN(C)C(=O)C(C)Oc2ccccc2)cc1 (stereo not drawn) | -1.74% (inactive)
COC(=O)CCCC1=CC2=CC(=O)C(C)(OC(=O)c3cccs3)C(=O)C2=CN1c1cccc(C#N)c1 (stereo not drawn) | 35.7% (active)
CC(C)C1N=C2c3ccccc3N=C(SCC(=O)c3ccc(O)c(O)c3)N2C1=O (stereo not drawn) | 13.5% (inactive)
Cc1coc2c(O)cc3c(c12)OC1(N2CCCCC2)C(=O)NCCCC31 (stereo not drawn) | 39% (active)
COc1ccc(C2C3=C(CCCC3=O)N(CC(=O)O)C3=C2C(=O)CCC3)cc1 | 7.5% (inactive)
C=CCn1c(SCCOc2ccc(OC)cc2)nnc1C(NC(=O)c1ccc(OC)cc1)C(C)C (stereo not drawn) | 4.55% (inactive)
COC(=O)C1=C(O)/C(=C/c2ccc(OCC(=O)Nc3ccccc3)cc2)N=C1C | 0.76% (inactive)
Oc1[nH]c2ccc(Br)cc2c1N=Nc1nn[nH]n1 | 1.22% (inactive)
Oc1ccc(C2Nc3cccc4cccc(c34)N2)cc1 | 15.2% (inactive)
CCCC(C)c1nnc(NC(=O)C2CC(=O)N(c3ccc(OCC)cc3)C2)s1 (stereo not drawn) | 7.2% (inactive)
O=C(COC(=O)c1cccc(Br)c1)Nc1cccc2c1C(=O)c1ccccc1C2=O | 13.1% (inactive)
CC1(OC(=O)CCc2ccccc2)C(=O)C=C2C=C(c3ccc(C#N)cc3)N(CCc3ccccn3)C=C2C1=O (stereo not drawn) | 25.8% (inactive)
O=c1[nH]c2ccccc2n2c(-c3ccccc3)nnc12 | 43% (active)
COc1ccc(CCNC(=O)CCCCCNC(=O)N2CCn3c2nc2ccccc23)cc1OC | 1.04% (inactive)

Compound | inhibition
CCCOc1ccc(C2c3c(oc4cc(C)c(C)cc4c3=O)C(=O)N2CCCN2CCOCC2)cc1 (stereo not drawn) | 11.6% (inactive)
CCOC(=O)N1CCN(S(=O)(=O)c2cc(Br)cc3c2N(C(=O)C2CC2)CC3)CC1 | -4.43% (inactive)
Cc1ccc(C(=O)N2CCCC2)c(F)c1F | 8.05% (inactive)
CCCCCCn1c(CN2CCCC(C)C2)nc2c1c(=O)n(C)c(=O)n2C (stereo not drawn) | -0.05% (inactive)
O=C(Cc1nc2ccccc2[nH]c1=O)c1ccc(Cl)cc1 | 34.1% (active)
Cc1ccc(SCC(=O)NNC(=O)c2ccc(S(C)(=O)=O)cc2)cc1 | 1.39% (inactive)
Cc1ccc(Cc2cnc(NC(=O)/C(C#N)=C/c3ccc(-c4cccc([N+](=O)[O-])c4)o3)s2)cc1 | 1.29% (inactive)
O=C(O)CC/C(=N\NC(=O)c1ccc(F)cc1)c1ccc(Br)cc1 | 2.98% (inactive)
CCc1ccc(NC(=O)Nc2ccncc2)cc1 | -0.23% (inactive)
CCOC(=O)N1CCN(CC(=O)n2c(C)c(C)c3ccccc32)CC1 | 9.52% (inactive)
Cc1cc(N2CCN(S(=O)(=O)c3ccc(C)c(C)c3)CC2)c2ccccc2n1 | 1.43% (inactive)
CCCCOP(=O)(c1ccc(N(C)C)cc1)C(O)c1cc(OC)ccc1OC (stereo not drawn) | 5.82% (inactive)
CCc1c(-c2ccccc2)nc(N)c(C#N)c1-c1cccs1 | 6.16% (inactive)
COc1ccc(Cc2nnc(SCC(=O)c3cccc([N+](=O)[O-])c3)n2C)cc1 | 3.55% (inactive)
CCN(c1ccc2c(c1)OCO2)S(=O)(=O)c1cc(Br)cc2c1N(C(=O)C1CC1)CC2 | 34% (active)
CCOc1ccc(N2CC(C(=O)NCCN3C(=O)S/C(=C\c4cccnc4)C3=O)CC2=O)cc1 (stereo not drawn) | -5.5% (inactive)
Cc1ccc(NC(=O)CN(C)S(=O)(=O)c2cnc[nH]2)cc1C | 2.37% (inactive)
COc1ccc(-c2nc(CS(=O)CC(=O)NCc3ccccc3)c(C)o2)cc1OC (stereo not drawn) | 4.97% (inactive)
Cc1ccc(NC(=O)CSCC(=O)N2CCOCC2)cc1 | 1.4% (inactive)
COc1ncnc2c1N=C1CC(C)(C)CC(N)=C1S2 | 163% (active)
COc1cc2nc(CN(C)Cc3ccc(F)cc3)[nH]c(=O)c2cc1OC | -1.08% (inactive)
COC(=O)C[n+]1cccc2ccccc21 | 173% (active)
O=C(COc1ccc(Cl)cc1)NCCS(=O)(=O)N1CCN(c2ccc(F)cc2)CC1 | 5.68% (inactive)
Cc1nn(C(C)(C)C)c(OC(=O)CC(C)C)c1S(=O)(=O)c1ccccc1 | 2.54% (inactive)

Compound | inhibition
Cc1cccn2c(=O)c3cc(C#N)c(=O)n(CCCN4CCOCC4)c3nc12 | 28.5% (inactive)
COC(=O)Cc1cc(=O)oc2c(C)c(O)ccc12 | 4.68% (inactive)
O=c1ccc2c(-c3ccccc3S(=O)(=O)O)c3ccc(O)c(O)c3oc-2c1O | 92.5% (active)
CC(C)c1ccc(C2C(C(=O)c3ccco3)=C(O)C(=O)N2CC2CCCO2)cc1 (stereo not drawn) | 1.85% (inactive)
CN(C)/C=C1/Nc2ccccc2C1=O | 18.7% (inactive)
O=C(NCC1(N2CCCCC2)CCCCC1)c1ccc(NS(=O)(=O)c2ccc(F)cc2)cc1 | 5.4% (inactive)
CNC(=O)c1cccc2nc3ccccc3nc12 | 8.33% (inactive)
CCNC(=O)Nc1ccc(S(=O)(=O)Nc2cnc(C)nc2C)cc1 | 0.51% (inactive)
CNC(C)C#Cc1ccc2sc3cc(OC)c(OC)cc3c(=O)c2c1 (stereo not drawn) | 0.94% (inactive)
O=C(NC1CCCCC1)N1CCc2[nH]c3ccccc3c2C1 | 16.5% (inactive)
Fc1ccccc1/C=N/Nc1cc(N2CCCCC2)ncn1 | 1.94% (inactive)
Cc1ccc(/C=C(\C#N)C(=O)Nc2cccc3ncccc23)o1 | 102% (active)
O=C(N/N=C/c1sc(N2CCCCC2)nc1-c1cccs1)c1cccnc1 | -12.1% (inactive)
CCN1C(=O)CS/C1=N\c1nccs1 | 1.94% (inactive)
C=CCNc1nnc(C)c2ccccc12 | 1.09% (inactive)
Clc1ccccc1CSc1nnc(-c2ccco2)c(-c2ccco2)n1 | 37% (active)
CCOC(=O)c1cc2n(c1N)-c1ccccc1C2=O | 140% (active)
CC1(OC(=O)C2CCCC2)C(=O)C=C2C=C(c3ccc(C#N)cc3)OC=C2C1=O (stereo not drawn) | 10.6% (inactive)
COc1ccc(S(=O)(=O)Nc2cc(C)on2)cc1NC(C)=O | 3.59% (inactive)
CCCn1c(C2CCCN2c2nc(-c3ccc(C)cc3)cs2)nc2cc(Cl)c(N3CCCCC3)cc21 (stereo not drawn) | 76.7% (active)
Nc1cccc2c1C(=O)N(Cc1nnc(-c3ccccc3Br)o1)C2=O | 48% (active)
